# PNC inhibitor – High Content Assay for Compounds that inhibit the Assembly of the Perinucleolar Compartment; 3.1% of 140,000 active; PC3M PTB-GFP, PNC prevalence imaging, 16 h; hits give low values; activity change (PNC), negative = inhibition, % at 10 µM;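 active = readout at or below -70, meaning at least 70% loss of cells showing the perinucleolar compartment, a nuclear body marking cancer cells; inconclusive = readout between -30 and a set limit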;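 note: plate controls were DMSO wells for no effect and camptothecin positive control wells for full effect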
#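 Compounds are pinned in duplicate onto adhered PC3M cells stably expressing GFP-tagged PTB and incubated 16 h at 37 C. Cells are then fixed, nuclei stained with Hoechst, and PNC-positive cells counted.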
# IMPase cell inh – qHTS Assay for Identifying the Cell-Membrane Permeable IMPase Inhibitors | Inositol monophosphatase 1 (Rattus norvegicus), P97697 | CHO-M1 cells, IP1 accumulation, HTRF TR-FRET ratio | inhibition (IP1 accumulation), % at 46.1 µM | 120,000 tested, under 10 active | AID 901, 2007; active = well fitted curve in the direction sought with a large enough effect in the signal ratio, not every such curve was filed as active; inconclusive = small, poorly fitted or top-dose-only effect, or a change in a side signal; inactive = no such curve, though single readings can be large or run the other way; the % refers to the signal ratio;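 note: cells stimulated with carbachol in lithium chloride buffer; plate controls were DMSO basal wells for no effect and reference inhibitor wells for full effect; higher means more IMPase inhibition seen as more IP1 and lower FRET ratio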
#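 Measured: the HTRF emission ratio (665/620 nm) plus the 620 nm donor channel, each fitted to the Hill equation to give AC50. Cells were CHO-M1 given compounds up to 46 uM and a 30 min carbachol stimulation at 37C.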
# ALDH1A1 block – qHTS Assay for Inhibitors of Aldehyde Dehydrogenase 1 (ALDH1A1); Aldehyde dehydrogenase 1A1 (Homo sapiens), P00352; Purified ALDH1A1, NADH fluorescence, propionaldehyde substrate; Potency, µM (top dose mostly 75.3 µM), for inactives: top-dose activity, negative = inhibition, actives largely listed as inhibitors; 7.3% of 220,000 active; AID 1030, 2008;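 note: potency is the fitted concentration of half-maximal effect; plate controls were no enzyme wells and a reference inhibitor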
# Target sequence (P00352 whole entry, looked up): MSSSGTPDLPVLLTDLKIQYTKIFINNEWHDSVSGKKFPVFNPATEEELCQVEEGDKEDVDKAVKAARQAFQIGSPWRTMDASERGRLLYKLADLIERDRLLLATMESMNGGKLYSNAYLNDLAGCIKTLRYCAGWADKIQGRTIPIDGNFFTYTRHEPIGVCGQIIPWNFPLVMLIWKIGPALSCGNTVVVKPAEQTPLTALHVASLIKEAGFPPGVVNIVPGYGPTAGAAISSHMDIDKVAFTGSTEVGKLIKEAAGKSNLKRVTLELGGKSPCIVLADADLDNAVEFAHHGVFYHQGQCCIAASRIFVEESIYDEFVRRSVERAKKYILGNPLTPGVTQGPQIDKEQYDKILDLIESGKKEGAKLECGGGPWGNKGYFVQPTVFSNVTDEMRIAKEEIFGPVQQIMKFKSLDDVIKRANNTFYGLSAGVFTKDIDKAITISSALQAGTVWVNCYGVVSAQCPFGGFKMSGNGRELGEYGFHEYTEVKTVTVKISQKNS
# HPGD block – qHTS Assay for Inhibitors of HPGD (15-Hydroxyprostaglandin Dehydrogenase); Potency, µM, for inactives: top-dose activity change, negative = inhibition, actives largely listed as inhibitors; 4.3% of 150,000 active; purified HPGD, NADH fluorescence kinetic, PGE2 substrate; AID 894, 2007; 15-hydroxyprostaglandin dehydrogenase [NAD(+)] (Homo sapiens), P15428; note: potency is the fitted concentration of half-maximal effect
#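 NADH formation kinetics: reaction with 30 uM PGE2 and 1 mM NAD+ (final), 20 nM enzyme, Tris-HCl pH 8 with Tween 20, after 15 min compound preincubation at room temperature. Fluorescence change, last versus first of five reads.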
# IMPase Li cell – qHTS Assay for Identifying the Cell-Membrane Permeable IMPase Inhibitors: Potentiation with Lithium; CHO-M1 cells, IP1 TR-FRET (IP-One), carbachol + lithium; AID 1457, 2008; 0.35% of 210,000 active; Potency, µM (top dose mostly 59.4 µM), without a hit: at the top dose activity, negative = IMPase inhibition, hits mostly inhibitors; active = well fitted inhibition curve with a large enough effect; inconclusive = small, poorly fitted or top-dose-only effect; inactive = no such curve, though single readings can be large or run the other way;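 note: IP1 builds up when IMPase is blocked and the TR-FRET signal falls; potency is the fitted concentration of half-maximal effect; plate controls were basal vehicle for no effect and high inhibitor control for full effect; nearly all actives have a fitted effect of over 50% in size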
#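 Steps: plate 2000 CHO-M1 cells per well and culture 16–30 h; add compound and lithium; incubate 30 min, 37C; add d2-IP1 tracer and Eu cryptate anti-IP1 antibody in lysis buffer; read after 10 min at room temperature.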
# Active calls of the source: *; u = inconclusive; x = no result shown; ! = a repeat was not active; [ ] = another dose, or the depositor's remark. Most compounds without a hit are left out; they make up all but 11% or so of the library. Unless noted, calls come from the whole dose curve; as a rule, active = well fitted inhibition curve with a large enough effect (not every such curve was filed as active); inconclusive = small, poorly fitted or top-dose-only effect, or another doubt; inactive = no such curve, though single readings can be large or run the other way. Unless noted, % is set by controls: 0 for no effect and ±100 for the full control effect.
SMILES,PNC inhibitor,IMPase cell inh,ALDH1A1 block,HPGD block,IMPase Li cell
CCOC(=O)c1c(C)n(C)c2ccc(O)c(CN3CCN(C)CC3)c12,-15.6,7.4,17.8µM*,-7.6%,17.9%[38.3 µM]
COc1cc(SC)ccc1C(=O)NC1CCCCC1,-24.8,-0.9,u,22.4µM*,11.9%[38.3 µM]
CC(C)c1ccc(NC(=O)C2CC(=O)N=C(N)S2)cc1 (configuration not stated),-28.4,21.7,17.8µM*,-0.9%,6.8%[38.3 µM]
CN(C)c1ccc(CNC(=O)C2(C)C=CCN2C(=O)c2ccccc2)cc1 (configuration not stated),x,x,17.8µM*,-17.1%,0.3%
Cc1cc(-c2n[nH]c(=S)n2/N=C/c2ccc(Br)s2)n[nH]1,-3.6,x,-15.3%,12.6µM*,-0.9%
O=C(c1cc(F)c(F)cc1Cl)N1CCOCC1,19.5,-4.4,10.5%,-16.9%,-16.3%[38.3 µM]
O=C(O)CCN1C(=O)/C(=C\c2ccc(-c3nc4ccccc4s3)o2)SC1=S,-17.1,0.9,u,15.8µM*,23.5%[38.3 µM]
CCCc1cc(=O)[nH]c(SCC(=O)Nc2sc3c(c2C#N)CCC(C)C3)n1 (configuration not stated),x,x,22.4µM*,x,4.1%
COc1ccc(-n2nnnc2SCc2nc3ccccc3s2)cc1,-29.8,-7.2,u,u,11.9%[38.3 µM]
Cc1cc(C)c(C#N)c(SCS(=O)Cc2ccccc2)n1 (configuration not stated),47.8,2.4,8.91µM*,u,-7.2%[38.3 µM]
CN(Cc1ccno1)Cc1cn(Cc2ccccc2)nc1-c1ccc2c(c1)OCO2,x,x,u,x,8.2%
CCC(=S)/C=C1\Sc2ccc3ccccc3c2N1CCCS(=O)(=O)O,u,1.5,-2.8%,31.6µM*,-10.2%[38.3 µM]
Cc1cc(C)c(S(=O)(=O)Nc2ccnc(-c3cccnc3)n2)c(C)c1,x,x,1.7%,x,-3.4%
O=C(COC(=O)CNS(=O)(=O)c1cccc(Br)c1)Nc1ccccc1Sc1ccccc1,-21.7,x,-8.2%,-10.9%,-1.8%
O=C(c1ccccc1F)N1CCN(c2ccc([N+](=O)[O-])c(NCc3cccnc3)c2)CC1,x,x,7.94µM*,x,x
O=Cc1ccc(N2CCCCC2)cc1,x,x,1.58µM*,x,-8.0%
CCOC(=O)c1c(-c2ccccc2)oc2ccc(O)c(CN3CCN(C)CC3)c12,-113.8*,x,u,1.9%,2.9%
Cc1cccc2c1N(C)C(=O)C2=O,x,x,1.78µM*,x,6.0%
O=C(CSc1ccc2nnc(-c3ccc(Cl)cc3)n2n1)N1CCCc2ccccc21,u,u,-8.3%,u,u
COCCNC(=O)COc1ccc(Br)cc1Cl,16.3,0.4,3.9%,u,42.2%[38.3 µM]
COc1ccc(C)cc1-n1[nH]nnc1=S,x,x,10µM*,x,1.4%
CCn1c(=N)n(CC(=O)C23CC4CC(CC(C4)C2)C3)c2ccccc21,u,8.8,22.4µM*,u,47.4%[38.3 µM]
Cc1cc(Cl)ccc1NC(=O)CSc1nnc(Cc2cccs2)n1Cc1ccco1,u,10.6,u,-12.8%,33.3%[38.3 µM]
CNC(=S)N1N=C(c2ccc(Br)cc2)CC1c1ccc(OC)cc1 (configuration not stated),-121.5*,x,7.08µM*,35.5µM*,-1.4%
Cc1ccc(C(=O)N2CCN(Cc3ccc4c(c3)OCO4)CC2)cc1[N+](=O)[O-],x,x,12.6µM*,x,23.3%
CCN(CC)CCCC(C)n1c(-c2ccccc2)nc2c(NCCOC)nc(C)nc21 (configuration not stated),x,x,u,u,10.9%
CCOc1cc(/C=C2/C(=O)N(c3ccccc3)N=C2C)ccc1OC(=O)c1cccs1,75.0,2.9,u,20µM*,7.4%[38.3 µM]
Cc1cccc(NC(=S)Nn2cnnc2)c1C,x,x,7.94µM*,x,0.6%
Cc1cc(NC(c2cccnc2)c2ccc3cccnc3c2O)no1 (configuration not stated),38.8,-6.9,-1.1%,-12.2%,-1.0%[38.3 µM]
CCOC(=O)N1CCN(c2c(NCC3CCN(Cc4cccc(C)c4)CC3)c(=O)c2=O)CC1,u,0.7,-1.3%,-3.8%,24.9%[38.3 µM]

# From PubChem BioAssay
